# About 6,000 (1.7%) of roughly 350,000 compounds were called active. Roughly 5% stayed inconclusive and do not appear here. Shown is part of a subset that was picked to be rich in actives. A number with no mark means an inactive call. Cut-off read from the data, not from the text of the source: active = CPE inhibition above about 20% (passing the limit was not always enough); inconclusive = no clear call, values can overlap the other calls; tested in BHK-21 cells.
# Test: inhibitors of DENV2 cytopathic effect, primary screen, cell-based, plate reader, single concentration (AID 651640);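 note: 0% = median of neutral control wells and 100% = median of positive control wells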
# Settings: DENV2-infected cells, cytopathic effect rescue, at 9.99 µM, hits give high values
row,SMILES,CPE inhibition
1,C[C@]1(C(=O)NCCc2c[nH]c3ccccc23)C=C[C@@H](Cc2ccccc2)N1C(=O)c1ccccc1,40.2% (active)
2,C[C@@H]1CN([C@@H](C)CO)C(=O)c2cc(C3=CCCC3)cnc2O[C@H]1CN(C)Cc1ccccc1F,3.87%
3,C[C@@H]1CN([C@@H](C)CO)C(=O)c2cc(C#CCc3ccccc3)cnc2O[C@@H]1CN(C)C(=O)C1CCOCC1,95.4% (active)
4,COc1ccc(S(=O)(=O)N(C)C[C@H]2Oc3ccc(NC(=O)CCC(F)(F)F)cc3CC(=O)N([C@H](C)CO)C[C@@H]2C)cc1,15.8%
5,CCC1(CC)NC(=O)N(Cc2nc3ccccc3s2)C1=O,-2.84%
6,Cc1ccccc1-c1ccc2c(c1)O[C@@H](CN(C)Cc1ccncc1)[C@@H](C)CN([C@H](C)CO)S2(=O)=O,7.62%
7,CCCC(=O)Nc1ccc2c(c1)C(=O)N(C)C[C@H](OC)[C@@H](C)CN(C(C)=O)[C@H](C)CO2,68% (active)
8,CCC(=O)Nc1ccc2c(c1)C(=O)N(C)[C@@H]1CC[C@H](CC(=O)NCCc3ccncc3)O[C@@H]1CO2,-5.57%
9,CCOC(=O)[C@H]1[C@H]2COc3cc(OC)ccc3[C@@H]2N2C(=O)CN(Cc3ccc(Cl)cc3)C(=O)[C@@]12C,-5.6%
10,CCc1nc2c(OCc3cccc(OC)c3)cccn2c1N(C)C(=O)C(C)C,3.81%
11,N#Cc1ccc(-c2ccc(C3[C@H]4CNC[C@@H]3N4S(=O)(=O)c3ccccc3F)cc2)cc1 (stereo partly specified),6.8%
12,CCC(=O)N(C)C[C@H]1Oc2ncc(C#Cc3cccnc3)cc2C(=O)N([C@H](C)CO)C[C@H]1C,4.92%
13,Cc1nc(SCc2ccc(F)cc2)c([N+](=O)[O-])[nH]1,70.9% (active)
14,COc1ccc(OC)c(Cc2nnc(CCC(=O)NC3CCCC3)o2)c1,-7.33%
15,CCS(=O)(=O)N1CC2(CN(C(=O)c3ccc(F)cc3)[C@@H](CO)c3c2c2ccc(OC)cc2n3C)C1,-7%
16,C[C@H](CO)N1C[C@H](C)[C@@H](CN(C)Cc2ccc(Cl)c(Cl)c2)Oc2ccc(NC(=O)Nc3ccc(C(F)(F)F)cc3)cc2CC1=O,-2.55%
17,COc1ccc(NC(=O)N(C)C[C@@H]2OCCCC[C@H](C)Oc3ccc(NC(=O)c4ccccc4)cc3C(=O)N([C@H](C)CO)C[C@H]2C)cc1,-12.7%
18,C[C@@H]1CN([C@H](C)CO)C(=O)Cc2cc(NC(=O)c3ccncc3)ccc2O[C@H]1CN(C)S(=O)(=O)c1cccs1,19.1%
19,O=C(C[C@H]1C[C@H]2c3cc(NC(=O)Nc4ccc(F)cc4)ccc3O[C@H]2[C@H](CO)O1)NCC1CC1,-5.03%
20,O=C(NCc1ccncc1)c1ccc(NS(=O)(=O)c2cccc([N+](=O)[O-])c2)cc1,-0.812%
21,CCCNC(=O)N1C[C@@H](O)COC[C@@H]2O[C@H](CC(=O)N3CCN(C)CC3)CC[C@H]21,0.94%
22,CN(C)CC(=O)N[C@H]1CC[C@H](CCNC(=O)Nc2ccc(F)cc2)O[C@H]1CO,6.32%
23,CCOC(=O)C1(Cc2ccccc2C)CCCN(C(=O)CCc2c(C)noc2C)C1 (stereo unspecified),49.6% (active)

row,SMILES,CPE inhibition
1,COc1ccc2sc(-c3ccccc3OC)c(-c3ccc(OCCN4CCCC4)cc3)c2c1,-8.2%
2,COc1ccc(NC(=O)c2cn(-c3ccccc3)nc2SC)cc1,30.9% (active)
3,C[C@@H](O)C#Cc1ccc([C@@H]2[C@H]3CN(C(=O)c4ccc5c(c4)OCO5)CCCCN3[C@H]2CO)cc1,2.09%
4,C[C@H]1CN([C@@H](C)CO)C(=O)c2ccccc2-c2ccccc2CO[C@H]1CN(C)S(=O)(=O)c1cccc(C#N)c1,99.5% (active)
5,COCC(=O)Nc1ccc2c(c1)[C@H]1C[C@H](CC(=O)OC)O[C@@H](CO)[C@H]1O2,-10.3%
6,COc1ccc(C(=O)N2C[C@@H]3[C@H](c4ccccc42)[C@H](CO)N3Cc2ccc3c(c2)OCO3)cc1,-6.95%
7,N#Cc1cccc(-c2ccc([C@H]3[C@@H](CO)N4CCCCN(C(=O)Nc5ccccc5)C[C@H]34)cc2)c1,-9.56%
8,CO[C@@H]1CN(C)C(=O)c2cc(NC(=O)c3cc(C)on3)ccc2OC[C@@H](C)N(C(C)=O)C[C@@H]1C,5.53%
9,CC(C)C(=O)Nc1ccc2c(c1)C(=O)N(C)[C@@H]1CC[C@@H](CC(=O)NCCc3ccccc3)O[C@H]1CO2,19%
10,COCC(=O)N1CC2(C1)CN(Cc1ccccc1F)[C@@H](CO)c1[nH]c3cc(OC)ccc3c12,11.2%
11,COc1ccc(S(=O)(=O)Nc2ccc3c(c2)CC(=O)N([C@@H](C)CO)C[C@@H](C)[C@@H](CN(C)C(=O)Nc2c(C)noc2C)O3)cc1,29.8% (active)
12,O=C(C[C@H]1CC[C@@H]2[C@H](COC[C@@H](O)CN2C(=O)Nc2cccc(F)c2)O1)NCc1ccccc1F,0.633%
13,Cc1cccc(-c2ccc([C@H]3[C@@H](CO)N4CCCCN(Cc5cncnc5)C[C@H]34)cc2)c1,5.45%
14,CC(C)C#Cc1ccc([C@H]2[C@H](CO)N3CCCCN(C(=O)c4ccc(F)cc4)C[C@@H]23)cc1,10.5%
15,C[C@H]1CCCCO[C@@H](CN(C)Cc2ccc(C(F)(F)F)cc2)[C@@H](C)CN([C@@H](C)CO)C(=O)c2cc(NC(=O)Nc3ccccc3)ccc2O1,-2.84%
16,COC(=O)C[C@H]1CC[C@H]2[C@@H](COc3ccc(NC(=O)C4CC4)cc3C(=O)N2C)O1,-4.57%
17,COCC(=O)N1[C@H](C(=O)N2CCN(C)CC2)[C@@H](CO)[C@@H]2Cn3c(ccc(C4=CCCC4)c3=O)[C@@H]21,-7.88%
18,CCS(=O)(=O)N1CC2(CN(Cc3ccccc3)[C@@H](CO)c3c2c2ccc(OC)cc2n3C)C1,6.33%
19,O=C(CN1CCOCC1)N1C[C@@H]2N[C@H](C1)C2c1ccc(-c2ccncc2)cc1 (stereo partly specified),-7.01%
20,C[C@@H]1CN([C@@H](C)CO)C(=O)c2cc(NC(=O)Cn3cnnn3)ccc2O[C@H]1CN(C)Cc1ccc(C(F)(F)F)cc1,-5.69%
21,O=C(NCC1CC1)[C@@H]1[C@@H](CO)[C@@H]2Cn3c(ccc(-c4ccncc4)c3=O)[C@@H]2N1Cc1cocn1,6.32%
22,CCCC#Cc1ccc([C@H]2[C@@H](CO)N(C(=O)C3CC3)[C@H]2C#N)cc1,39.4% (active)
23,O=C(C[C@H]1CC[C@@H]2[C@H](COC[C@H](O)CN2S(=O)(=O)c2ccc(F)cc2)O1)NCCN1CCCCC1,-7.98%
